Measured values as given in PubChem BioAssay (NCI).
About 83,000 compounds went through this panel and 20% of them were active in at least one assay; those are over-represented in the sample as a whole.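 How to read the values: 0–100, growth inhibition (40 = 60% inhibited); 0, no net growth; -100 to 0, cell death (-40 = 40% of starting cells died; -100 = all dead).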 Activity calls are given as the source filed them. How the source made its calls: active means growth percent below 10; inactive means the rest.

Columns and labels:
Assay in all cases: NCI-60 one-dose screen, 48 h (100 = growth as untreated, 0 = no growth, -100 = all killed)
Conditions in all cases: 10 µM
SR leukemia = tested on: SR leukemia
RPMI-8226 leukemia = tested on: RPMI-8226 leukemia
OVCAR-8 ovarian = tested on: OVCAR-8 ovarian
OVCAR-5 ovarian = tested on: OVCAR-5 ovarian
OVCAR-4 ovarian = tested on: OVCAR-4 ovarian
SK-OV-3 ovarian = tested on: SK-OV-3 ovarian
IGROV1 ovarian = tested on: IGROV1 ovarian
OVCAR-3 ovarian = tested on: OVCAR-3 ovarian
HS 578T breast = tested on: HS 578T breast
NCI/ADR-RES ovarian = tested on: NCI/ADR-RES ovarian
T-47D breast = tested on: T-47D breast
BT-549 breast = tested on: BT-549 breast
MDA-MB-435 melanoma = tested on: MDA-MB-435 melanoma
SW-620 colon = tested on: SW-620 colon
MCF7 breast = tested on: MCF7 breast
HCT-116 colon = tested on: HCT-116 colon
HCC-2998 colon = tested on: HCC-2998 colon
KM12 colon = tested on: KM12 colon

Measured: growth

CCCC(C)c1ccc(OCCCCCCN2CCNCC2)cc1 (configuration not stated)
active: SR leukemia -24.7% | RPMI-8226 leukemia -9.35% | T-47D breast -12.7% | SW-620 colon -16.6% | MCF7 breast -23.2% | HCT-116 colon -6% | HCC-2998 colon -71.4%
inactive: OVCAR-8 ovarian 36.8% | OVCAR-5 ovarian 80.8% | OVCAR-4 ovarian 62.2% | SK-OV-3 ovarian 87% | IGROV1 ovarian 64.7% | OVCAR-3 ovarian 62.6% | HS 578T breast 68.1% | NCI/ADR-RES ovarian 54.3% | BT-549 breast 76.5% | MDA-MB-435 melanoma 28.9% | KM12 colon 15.1%

Cc1cccc2c(Nc3ccc(NS(C)(=O)=O)cc3)c3ccc([N+](=O)[O-])cc3nc12
active: SR leukemia 2.56% | RPMI-8226 leukemia 0.668% | OVCAR-8 ovarian 2.24% | IGROV1 ovarian -27.4% | OVCAR-3 ovarian -28.9% | T-47D breast 0.696% | SW-620 colon -43.5% | MCF7 breast 0.147% | HCT-116 colon 5.63% | HCC-2998 colon -30.6% | KM12 colon -46.6%
inactive: OVCAR-5 ovarian 49.9% | OVCAR-4 ovarian 16.6% | SK-OV-3 ovarian 38.3% | HS 578T breast 56.6% | NCI/ADR-RES ovarian 66.6% | BT-549 breast 29.1% | MDA-MB-435 melanoma 33.2%

CC(=O)Nc1ccc2c(c1)C(N1CC3CCC(CC3)C1)c1ccccc1-2 (configuration not stated)
active: SR leukemia 0.162%
inactive: RPMI-8226 leukemia 52.5% | OVCAR-8 ovarian 88.3% | OVCAR-5 ovarian 95.8% | OVCAR-4 ovarian 65.9% | SK-OV-3 ovarian 91.4% | IGROV1 ovarian 92.9% | OVCAR-3 ovarian 100% | HS 578T breast 83.2% | NCI/ADR-RES ovarian 88.6% | T-47D breast 66.6% | BT-549 breast 126% | MDA-MB-435 melanoma 99.4% | SW-620 colon 83.8% | MCF7 breast 96.7% | HCT-116 colon 71.9% | HCC-2998 colon 99.5% | KM12 colon 80.7%

Cn1c(=O)c2[nH]c(C(O)c3ccc(Cl)cc3)nc2n(C)c1=O (configuration not stated)
inactive: SR leukemia 104% | RPMI-8226 leukemia 90.6% | OVCAR-8 ovarian 97.8% | OVCAR-5 ovarian 99.6% | OVCAR-4 ovarian 91.3% | SK-OV-3 ovarian 101% | IGROV1 ovarian 111% | OVCAR-3 ovarian 109% | HS 578T breast 87.9% | NCI/ADR-RES ovarian 97.9% | T-47D breast 101% | BT-549 breast 93.6% | MDA-MB-435 melanoma 101% | SW-620 colon 89.5% | MCF7 breast 96.6% | HCT-116 colon 95% | HCC-2998 colon 97.8% | KM12 colon 97.3%

O=S(=O)(NCl)c1ccccc1
inactive: SR leukemia 86% | RPMI-8226 leukemia 105% | OVCAR-8 ovarian 103% | OVCAR-5 ovarian 110% | OVCAR-4 ovarian 95.9% | SK-OV-3 ovarian 105% | IGROV1 ovarian 107% | OVCAR-3 ovarian 119% | HS 578T breast 102% | NCI/ADR-RES ovarian 103% | T-47D breast 92% | BT-549 breast 102% | MDA-MB-435 melanoma 98.9% | SW-620 colon 107% | MCF7 breast 85.5% | HCT-116 colon 101% | HCC-2998 colon 97.3% | KM12 colon 102%

C=CCOc1ccc2c(c1)CC[C@@H]1[C@@H]2CC[C@]2(C)C(=O)/C(=N/O)C[C@@H]12
inactive: RPMI-8226 leukemia 20.2% | OVCAR-8 ovarian 70.5% | OVCAR-5 ovarian 44.7% | SK-OV-3 ovarian 81.8% | OVCAR-3 ovarian 75.6% | HS 578T breast 35.4% | NCI/ADR-RES ovarian 57.6% | T-47D breast 22.7% | BT-549 breast 28.6% | MDA-MB-435 melanoma 61.6% | SW-620 colon 42.5% | MCF7 breast 44.2% | HCT-116 colon 12.2% | HCC-2998 colon 27% | KM12 colon 61.6%
active: SR leukemia 7.72% | OVCAR-4 ovarian 8.34% | IGROV1 ovarian 0.671%

CC[C@@]1(C(N)=O)CC2C=CC1C2 (some centres not stated)
inactive: SR leukemia 85.8% | RPMI-8226 leukemia 102% | OVCAR-8 ovarian 106% | OVCAR-5 ovarian 113% | OVCAR-4 ovarian 114% | SK-OV-3 ovarian 103% | IGROV1 ovarian 123% | OVCAR-3 ovarian 132% | HS 578T breast 118% | NCI/ADR-RES ovarian 113% | T-47D breast 103% | BT-549 breast 104% | MDA-MB-435 melanoma 106% | SW-620 colon 113% | MCF7 breast 99.5% | HCT-116 colon 104% | HCC-2998 colon 108% | KM12 colon 119%

NC1CCC(Nc2nc(NCc3ccc(-c4ccccc4O)nc3)c3ncn(C4CCCC4)c3n2)CC1 (configuration not stated)
inactive: OVCAR-5 ovarian 19.3% | NCI/ADR-RES ovarian 10.3%
active: SR leukemia -41.3% | RPMI-8226 leukemia -28% | OVCAR-8 ovarian 7.26% | OVCAR-4 ovarian 6.5% | SK-OV-3 ovarian 8.5% | IGROV1 ovarian 8.35% | OVCAR-3 ovarian -6.34% | HS 578T breast 8.94% | T-47D breast -34.2% | BT-549 breast -28% | MDA-MB-435 melanoma -81.5% | SW-620 colon 0.393% | MCF7 breast -62.4% | HCT-116 colon -55.8% | HCC-2998 colon -73.3% | KM12 colon -16.2%

O=C(O)CCCCSCCCCC(=O)O
inactive: SR leukemia 87.6% | RPMI-8226 leukemia 97.9% | OVCAR-8 ovarian 106% | OVCAR-5 ovarian 122% | OVCAR-4 ovarian 113% | SK-OV-3 ovarian 98.7% | IGROV1 ovarian 97.9% | OVCAR-3 ovarian 109% | HS 578T breast 104% | NCI/ADR-RES ovarian 109% | T-47D breast 86.7% | BT-549 breast 110% | MDA-MB-435 melanoma 107% | SW-620 colon 111% | MCF7 breast 97.5% | HCT-116 colon 108% | HCC-2998 colon 106% | KM12 colon 110%
